High-throughput results (PubChem BioAssay)
CF NFkB inh: blocks PAF-induced NF-kB reporter in cystic fibrosis cells; AID 588850; KKLEB NF-kB-GFP reporter, GFP fluorescence overnight; hit rate 0.86% among 360,000; inhibition, % at 5 µM;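 active = at least 50% inhibition at 5 µM, scaled per plate between neutral and stimulator controls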;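 note: PAF is a Pseudomonas aeruginosa culture filtrate used as stimulus; plate controls were PAF-stimulated DMSO wells for no effect and unstimulated DMSO wells for full effect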
Mdm2 MdmX PPI: human Mdm2/MdmX binding inhibition. inhibition, % at 8 µM. SaOS-2 split-luciferase Mdm2/MdmX complementation, luminescence. hit rate 3% among 330,000. AID 485346. O15151+Q00987;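 active = inhibition of at least 50% at 8 µM in the primary screen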
ABHD5 PLIN5 PPI: inhibitors of human ABHD5-perilipin-5 interaction; inhibition, % at 4 µM; Q00G26+Q8WTS1; AID 602281; Split G. princeps luciferase complementation, luminescence, 4 h; hit rate 0.78% among 360,000;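 active = inhibition above the mean inhibition across every tested compound plus 3 SD, cut at about 22% in these data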;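 note: 0% = DMSO only wells and the 100% control is not disclosed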
KKLEB tox: CF airway cell cytotoxicity counter-screen; hit rate 0.36% among 360,000; activity change (cytotoxicity), % at 5 µM; KKLEB CF airway cells viability, ATPlite luminescence, overnight; hits give low values; cells stimulated with P. aeruginosa culture filtrate;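 active = corrected activity change at or below -50% at 5 µM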
HIF-2a inh: inhibitors of HIF-2a; 786-0 RCC cells HIF-2a reporter, luciferase luminescence, overnight; inhibition, % at 18.8 µM; AID 624352; hit rate 0.72% among 360,000;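 active = inhibition of the luminescence signal of 40% or more relative to plate controls, in a single-dose primary screen at 18.75 µM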
Peg3 prom inh: inhibitors of Peg3 promoter | HeLa PEG-Prom luciferase reporter, luminescence, overnight | hit rate 1.7% among 360,000 | AID 588405 | inhibition, % at 20 µM;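 active = inhibition of at least 50% at 20 µM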
ABHD5 PLIN5 conf: ABHD5-PLIN5 interaction inhibition, confirmed; shares compounds with ABHD5 PLIN5 PPI; biochemical ABHD5-PLIN5 interaction, luminescence; AID 651612; hit rate 67% among 2,200; inhibition, % at 4 µM; in the data active = inhibition above about 23%;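 note: 0% = DMSO vehicle wells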
HNF4 counter: active in HNF4 split-luciferase counter-screen for ABHD5-PLIN5 inhibitors. hit rate 77% among 2,200. inhibition, % at 4 µM. HNF4 dimerization, luminescence, biochemical. shares compounds with ABHD5 PLIN5 PPI. AID 651674;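 active = mean inhibition across replicate wells exceeding the computed hit threshold, cut at about 13% in these data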;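 note: light from luciferase halves that rejoin when HNF4 fusion proteins dimerize; 0% = DMSO only wells and the 100% control is not given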
Target sequence (P41235 whole entry, looked up, the tested form may be a part): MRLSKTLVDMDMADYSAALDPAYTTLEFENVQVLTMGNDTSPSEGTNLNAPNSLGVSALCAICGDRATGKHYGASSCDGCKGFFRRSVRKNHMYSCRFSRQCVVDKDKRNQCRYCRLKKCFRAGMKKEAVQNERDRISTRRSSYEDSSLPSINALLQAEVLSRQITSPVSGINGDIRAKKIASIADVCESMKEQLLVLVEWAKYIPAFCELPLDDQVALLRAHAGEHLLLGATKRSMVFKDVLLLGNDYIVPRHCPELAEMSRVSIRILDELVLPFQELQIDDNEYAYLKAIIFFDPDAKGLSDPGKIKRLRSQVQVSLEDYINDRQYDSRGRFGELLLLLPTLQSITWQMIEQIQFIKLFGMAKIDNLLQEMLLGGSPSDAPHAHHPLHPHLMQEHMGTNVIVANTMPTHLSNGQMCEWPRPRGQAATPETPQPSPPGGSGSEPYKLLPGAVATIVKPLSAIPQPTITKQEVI
Starred values were filed as active, the others as inactive; nt = no result shown. An excerpt weighted towards active compounds, which were near 4.6% of everything screened.

SMILES	CF NFkB inh	Mdm2 MdmX PPI	ABHD5 PLIN5 PPI	KKLEB tox	HIF-2a inh	Peg3 prom inh	ABHD5 PLIN5 conf	HNF4 counter
Cc1cc(/C=C2\SC(=O)N(C)C2=O)c(C)n1-c1ccc(O)cc1	-17.2	14.8	4.5	4.0	-88.2	-101.1	nt	nt
COc1ccc(CC(N)c2csc(Nc3cc(NCCCO)ncn3)n2)cc1 (stereo not drawn)	12.4	nt	7.5	-2.9	15.6	13.9	nt	nt
Cc1ccc(C(C(=O)NCc2ccco2)N(C(=O)CNC(=O)c2cccs2)c2ccc(C)cc2)cc1 (stereo not drawn)	-4.8	-5.3	-3.8	1.4	4.7	8.6	nt	nt
CC(=O)OCC1=C(C(=O)O)N2C(=O)C(NC(=O)CCn3nc(C(F)(F)F)c(Br)c3C3CC3)C2SC1 (stereo not drawn)	-5.1	16.1	46.5*	1.6	20.8	-0.8	42.0*	8.4
C(=C\c1ccco1)/C1=NN(c2ccccc2)C(c2ccco2)C1 (stereo not drawn)	1.7	2.3	33.6*	-7.1	-185.9	-72.5	26.6*	17.5*
O=C1C(=Cc2ccc(F)cc2)Cc2ccccc21	-31.7	nt	16.0	-13.7	-159.1	-106.0	nt	nt
O=C1/C(=C\c2ccco2)CCC/C1=C\c1ccco1	-22.0	-43.5	48.9*	10.2	-235.7	-412.5	56.2*	82.4*
NC(=O)C1=C[C@H](c2coc3ccccc3c2=O)C[C@H](OCCCCO)O1	2.6	-28.1	23.3*	-11.7	3.8	-16.0	2.0	6.2
C#CC[N+](C)(C)CCCCCCCC	36.8	22.5	-3.7	-16.4	10.5	24.7	nt	nt
O=C(COc1ccccc1/C=C1\SC(=O)NC1=O)Nc1ccccc1	-1.0	29.4	1.2	-4.5	13.7	6.9	nt	nt
CCOC(=O)C1CCN(C(=O)c2oc3ccc4c(c3c2C)C(O)CC2(CCCCC2)O4)CC1 (stereo not drawn)	4.8	19.5	-7.1	-11.1	-9.9	-1.5	nt	nt
Cc1ccc(/C=C/C(=O)Nc2cccc3ncccc23)o1	6.1	7.1	42.5*	-10.9	3.5	-15.8	29.5*	32.9*
COc1ccc(CCNS(=O)(=O)c2ccc(-n3cnnn3)cc2)cc1OC	12.1	3.3	-1.7	-3.1	15.7	9.4	nt	nt
CC[n+]1ccc(/C=C/c2ccc(N(C)C)cc2)c2ccccc21	-50.2	nt	27.7*	-12.8	26.6	50.0	32.2*	32.5*
CCOc1ccc(S(=O)(=O)N2CCOCC2)cc1NC(=O)CCOc1ccc(C(C)(C)C)cc1	28.4	36.5	-2.3	-18.2	-4.7	6.5	nt	nt
Cc1ccc(C(=O)OCC(=O)NC(C)c2ccccc2)cc1C (stereo not drawn)	-27.5	13.9	6.2	14.1	-6.3	-10.0	nt	nt
Cc1ccc(-c2nc3cnccn3c2Nc2ccccc2)o1	6.9	-42.9	24.9*	-13.6	-91.2	-77.5	39.4*	84.0*
O=c1[nH]c(/C=C/c2ccccc2Cl)c([N+](=O)[O-])c(=O)[nH]1	-5.9	12.0	39.0*	1.8	11.4	-7.1	71.2*	61.4*
O=C(O)C1=CC2C=C(Cl)C=CC2OC1=O (stereo not drawn)	-19.9	nt	0.9	14.3	11.6	6.2	nt	nt
CCN(CC)CCC(C)OC(c1ccccc1)c1ccccc1 (stereo not drawn)	1.3	2.1	23.5*	2.1	1.7	0.6	77.2*	30.6*
COc1cccc(/C=C/c2[nH]c(=O)[nH]c(=O)c2[N+](=O)[O-])c1O	4.1	17.0	32.4*	5.6	19.7	19.9	78.1*	79.8*
Cc1ccc(S(=O)(=O)N2C3CCCCC3O[C@H]2CC(=O)OCc2ccccc2)cc1 (stereo partly drawn)	nt	nt	-11.3	nt	3.5	nt	nt	nt
CCCCN1C(=O)C(CC(=O)NC2CC2)CC(C(=O)N(CC)CC)=C1C (stereo not drawn)	-17.3	nt	1.7	10.3	15.6	3.1	nt	nt
O=C(/C=C/c1ccccc1)c1ccc2c(c1)OCCCCO2	-16.9	-168.6	23.8*	-11.8	-123.0	-169.0	53.1*	42.7*
CCN(CC)C(=O)CSc1nc2ccccc2c(=O)n1OC(C)C	-0.3	-1.7	24.1*	-6.7	3.0	26.1	0.6	-1.5
SMILES	CF NFkB inh	Mdm2 MdmX PPI	ABHD5 PLIN5 PPI	KKLEB tox	HIF-2a inh	Peg3 prom inh	ABHD5 PLIN5 conf	HNF4 counter
COC(=O)/C(=N/Nc1ccccc1OC)N1CCCc2ccccc21	9.0	15.9	0.6	-3.8	12.4	5.8	nt	nt
Cc1noc(C(=O)NCc2ccccc2)c1Cl	3.7	9.7	9.4	-7.2	-7.6	10.1	nt	nt
Cc1ccc(/C(O)=C2/C(=O)C(=O)OC2c2ccc(Cl)cc2)cc1 (stereo not drawn)	2.5	-5.2	31.6*	2.8	-43.5	-36.3	57.4*	36.6*
O=C(C=Cc1ccccc1)c1c[nH]c2ccccc2c1=O	39.5	nt	27.4*	-18.2	-18.3	96.6*	73.6*	62.9*
COc1cccc2c1C(=O)C=C(C)C2=O	57.7*	20.7	37.3*	6.2	9.4	15.5	56.6*	63.5*
CC(C)C(Cl)=NOC(=O)Nc1ccc(S(N)(=O)=O)cc1	41.4	nt	28.9*	-7.4	22.6	88.5*	68.5*	87.2*
Cc1nc2ccc(NC(=O)C3(C)CCCN(C(C)C)C3)cc2o1 (stereo not drawn)	8.0	nt	6.2	2.3	-1.0	-3.0	nt	nt
O=c1[nH]c2cc3c(cc2cc1C(c1nnnn1Cc1ccccc1)N1CCCCCC1)OCCO3 (stereo not drawn)	2.6	0.4	-6.3	2.7	20.1	11.4	nt	nt
CC1CC(C)CN(C(=O)CN2C(=O)NC(c3ccccc3)(c3ccccc3)C2=O)C1 (stereo not drawn)	-8.6	-0.7	34.3*	5.4	6.8	10.6	2.8	3.3
C[C@@H]1CC=C[C@H]2[C@H]1C(=O)N(Cc1ccccc1)[C@H]2c1ccc(C(F)(F)F)cc1	22.9	9.4	-15.4	8.9	23.6	18.6	nt	nt
